Measured values published in PubChem BioAssay (EPA / NIEHS).
Results filed as inconclusive are left out. The source made the active and inactive calls. Rule for the calls: active = hit-call score of the fitted dose curve at least 0.9, where 1 is the maximum; inconclusive = response in the unintended direction; inactive = score below 0.9.

Each compound was assayed against Cytochrome P450 2C19 (Homo sapiens) (UniProt P33261) (assay: NVS_ADME_hCYP2C19: NovaScreen (NVS) CYP450-related Enzyme Activity (ADME) Assay for human CYP2C19 (AID 2283113);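 for AC50: potency for inhibition seen as loss of fluorescent signal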).
Summary of the method: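 Cell-free assay of recombinant human CYP2C19 expressed in insect cells, with a fluorogenic substrate; fluorescence intensity read 1 hour after dosing. Loss of signal relative to acetonitrile negative control indicates inhibition. Primary screen at 10 uM in duplicate, then concentration series.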

Structure (SMILES)	outcome	AC50
CC(C)=CCCC(C)=CC=O	inactive	
O=C(O)CC(O)C(=O)O (configuration not stated)		12.9 µM (active)
COc1ccc(-n2nc(C(F)F)cc2-c2ccc(S(C)=O)cc2)cc1 (configuration not stated)		0.967 µM (active)
CN(C)c1ccc(Cc2ccc(N(C)C)cc2)cc1		0.727 µM (active)
On1ccccc1=S		5.15 µM (active)

Each compound was assayed against human AKT serine/threonine Kinase 1 (AKT1), AKT1 (gene 207) (UniProt P31749) (assay: NVS_ENZ_hAKT1: NovaScreen (NVS) Enzymatic Assay for human AKT serine/threonine Kinase 1 (AKT1) (AID 2283138)).
Summary of the method: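 Recombinant AKT1, specific substrate, cell-free; 1 h; fluorescence intensity/electrophoretic mobility shift. Duplicate single-point 25 uM, then singleton CRC max 50 uM. DMSO = negative control/baseline; signal loss = inhibition.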

Sequence of human AKT serine/threonine Kinase 1 (AKT1), AKT1 (gene 207) (P31749 whole entry, looked up): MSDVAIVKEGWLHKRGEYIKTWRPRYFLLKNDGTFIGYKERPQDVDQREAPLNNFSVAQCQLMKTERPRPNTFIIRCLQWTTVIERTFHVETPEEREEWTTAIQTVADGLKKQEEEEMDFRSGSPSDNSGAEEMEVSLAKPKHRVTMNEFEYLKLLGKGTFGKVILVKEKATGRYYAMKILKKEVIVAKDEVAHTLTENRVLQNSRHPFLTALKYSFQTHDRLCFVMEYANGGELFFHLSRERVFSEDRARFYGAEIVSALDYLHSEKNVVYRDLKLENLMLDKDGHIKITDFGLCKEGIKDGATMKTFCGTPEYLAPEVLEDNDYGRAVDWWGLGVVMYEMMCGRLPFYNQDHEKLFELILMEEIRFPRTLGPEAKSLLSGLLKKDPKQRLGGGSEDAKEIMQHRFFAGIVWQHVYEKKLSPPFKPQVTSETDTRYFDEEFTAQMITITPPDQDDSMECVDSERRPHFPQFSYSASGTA

Structure (SMILES)	AC50	outcome
NC(=O)NO	16.5 µM (active)	
Cn1cnc([N+](=O)[O-])c1Sc1ncnc2nc[nH]c12		inactive
O=C(O)c1cccc(Oc2ccccc2)c1		inactive
CC(C)CC(C)(O)C#CC(C)(O)CC(C)C (configuration not stated)		inactive
CCOCCOCCOCCO		inactive
O=C(O)c1cc(N=Nc2ccc(S(=O)(=O)Nc3ccccn3)cc2)ccc1O		inactive

The compounds below were run against human Beta-secretase (BACE), BACE1 (gene 23621) (UniProt P56817) (assay: NVS_ENZ_hBACE: NovaScreen (NVS) Enzymatic Assay for human Beta-secretase (BACE) (AID 2283140);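 note: hits are inhibitors that reduce fluorescent substrate signal versus DMSO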).
Summary of the method: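 Compounds were first tested in duplicate at 25 uM, then actives in concentration series, against recombinant BACE1 from SF9 cells. Enzyme activity was measured by fluorescence intensity 1 hour after dosing, with DMSO as negative control.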

Sequence of human Beta-secretase (BACE), BACE1 (gene 23621) (P56817 whole entry, looked up): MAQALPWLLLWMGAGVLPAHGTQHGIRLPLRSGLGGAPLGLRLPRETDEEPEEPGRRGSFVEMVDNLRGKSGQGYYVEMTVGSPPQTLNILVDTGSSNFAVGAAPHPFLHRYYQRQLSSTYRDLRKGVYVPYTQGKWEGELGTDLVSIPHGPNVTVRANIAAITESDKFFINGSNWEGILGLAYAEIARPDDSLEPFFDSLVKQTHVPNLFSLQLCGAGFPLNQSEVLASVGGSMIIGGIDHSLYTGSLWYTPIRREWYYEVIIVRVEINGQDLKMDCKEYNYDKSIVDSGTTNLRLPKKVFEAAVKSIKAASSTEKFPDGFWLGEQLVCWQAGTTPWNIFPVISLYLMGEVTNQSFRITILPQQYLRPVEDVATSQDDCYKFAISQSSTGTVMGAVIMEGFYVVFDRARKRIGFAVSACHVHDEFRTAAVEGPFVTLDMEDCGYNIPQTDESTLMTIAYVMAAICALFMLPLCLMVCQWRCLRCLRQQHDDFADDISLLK

Structure (SMILES)	outcome	AC50
Nc1nc2ncc(CNc3ccc(C(=O)N[C@@H](CCC(=O)O)C(=O)O)cc3)nc2c(=O)[nH]1	inactive	
CNCc1ccc(NC(=O)c2c[nH]c3c2C(=O)CCC3)cc1	inactive	
O=C1CCC(N2C(=O)c3ccccc3C2=O)C(=O)N1 (configuration not stated)	inactive	
CCOc1cccc(-n2cc(C(=O)N3CCN(c4cc(C(=O)O)c5ccccc5c4)CC3)nc2-c2ccc(C)cc2)c1		10.5 µM (active)
Cc1c(-c2cccnc2)c2ccccc2n1CCCCC(=O)O	inactive	

What follows are compounds tested against human AKT serine/threonine Kinase 2 (AKT2), AKT2 (gene 208) (UniProt P31751) (assay: NVS_ENZ_hAKT2: NovaScreen (NVS) Enzymatic Assay for human AKT serine/threonine Kinase 2 (AKT2) (AID 2283141)).
Experimental: NVS_ENZ_hAKT2 is a biochemical, single-readout assay that uses extracted gene-proteins in a cell-free assay. Measurements were taken 1 hour after chemical dosing in a 384-well plate.NVS_ENZ_hAKT2 is one of one assay component(s) measured or calculated from the NVS_ENZ_hAKT2 assay. It is designed to make measurements of enzyme activity, a form of enzyme reporter, as detected with fluorescence intensity signals by Fluorescence and electrophoretic mobility shift technology.Data from the assay component NVS_ENZ_hAKT2 was analyzed into 1 assay endpoint. This assay endpoint, NVS_ENZ_hAKT2, was analyzed in the positive analysis fitting direction relative to DMSO as the negative control and baseline of activity. Using a type of enzyme reporter, loss-of-signal activity can be used to understand changes in the enzymatic activity as they relate to the gene AKT2. Furthermore, this assay endpoint can be referred to as a primary readout, because this assay has produced multiple assay endpoints where this one serves a enzymatic activity function. To generalize the intended target to other relatable targets, this assay endpoint is annotated to the kinase intended target family, where the subfamily is serine/threonine kinase.
Binding assays used specific radioligands (tritiated, iodinated) with non-radioactive competitive displacement ligands in agonist or antagonist protocols (as indicated) and various reference compounds and inhibitors to titrate specific binding to receptors and transporters. Most enzyme assays (CYPs, kinases, phosphatases, proteases, HDACs) used recombinant protein and specific substrates (fluorescence mostly, some colorimetric and radioactive) and inhibitors, followed by a biochemical separation of substrate and product. All assays for the biochemical HTS were initially run in duplicate at a single concentration (10 uM for CYP450 assays and 25 uM for all others). […]

Sequence of human AKT serine/threonine Kinase 2 (AKT2), AKT2 (gene 208) (P31751 whole entry, looked up): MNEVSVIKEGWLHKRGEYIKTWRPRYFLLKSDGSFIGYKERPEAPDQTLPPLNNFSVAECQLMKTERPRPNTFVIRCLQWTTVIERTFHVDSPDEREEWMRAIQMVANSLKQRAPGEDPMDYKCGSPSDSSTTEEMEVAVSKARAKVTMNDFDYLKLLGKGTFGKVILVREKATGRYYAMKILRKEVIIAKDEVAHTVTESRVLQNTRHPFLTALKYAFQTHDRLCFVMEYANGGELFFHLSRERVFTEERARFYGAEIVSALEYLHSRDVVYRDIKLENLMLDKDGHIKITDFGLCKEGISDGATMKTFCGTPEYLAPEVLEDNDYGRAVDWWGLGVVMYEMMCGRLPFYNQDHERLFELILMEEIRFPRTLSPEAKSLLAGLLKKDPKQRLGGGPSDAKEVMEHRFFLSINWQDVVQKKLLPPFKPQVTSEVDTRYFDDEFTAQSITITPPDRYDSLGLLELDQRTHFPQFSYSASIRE

Structure (SMILES)	outcome
CC[C@H](C)C(=O)O[C@H]1C[C@@H](C)C=C2C=C[C@H](C)[C@H](CC[C@@H]3C[C@@H](O)CC(=O)O3)[C@H]21	inactive
CC(C)CCCCCCCOC(=O)CCCCC(=O)OCCCCCCCC(C)C	inactive
Cn1cnc([N+](=O)[O-])c1Sc1ncnc2nc[nH]c12	inactive

Each compound was assayed against CDK2 (gene 1017) (UniProt P24941) (assay: NVS_ENZ_hCDK2: NovaScreen (NVS) Enzymatic Assay for human Cyclin-Cependent Kinase 2 (CDK2) (AID 2283144)).
Summary of the method: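 Cell-free recombinant human CDK2 with fluorescent substrate, product separated by electrophoretic mobility shift; 1 hr read. Primary screen at 25 uM in duplicate, actives retested in concentration-response up to 50 uM; loss of signal versus DMSO.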

Structure (SMILES)	outcome	AC50
C=CCCCCCCCCC(=O)O	inactive	
O=C(O)c1cc(N=Nc2ccc(S(=O)(=O)Nc3ccccn3)cc2)ccc1O	inactive	
COc1ccc2sc(C(=O)Nc3nnn[nH]3)c(OC(C)C)c2c1		10.1 µM (active)
